Screening data (PubChem BioAssay)
HT1080-NT tox: qHTS for induction of synthetic lethality in tumor cells producing 2HG: qHTS for the HT-1080-NT fibrosarcoma cell line | HT-1080-NT fibrosarcoma viability, CellTiter-Glo ATP luminescence, 48 h | Potency, µM (titrated, usually from 46.1 µM), inactives show at the top dose activity, negative = less viability, usual class: cytotoxic | 360,000 compounds, 1.6% hits;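 also: NT is the 2HG producing partner of a matched IDH1 knockdown line; 0% = DMSO-treated cells and -100% = media-only wells without cells; nearly all actives have a fitted effect of over 55% in size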
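Luminescent CellTiter-Glo readout after 48 hours of compound exposure at 37 degrees C defined viability of HT-1080-NT cells. Activity was normalized to DMSO wells and cell-free media wells; concentration-response curves were fitted and assigned curve classes.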
MCF10A rerep: A quantitative high throughput screen for small molecules that induce DNA re-replication in MCF 10a normal breast cells | MCF 10A DNA re-replication, Hoechst nuclear intensity, 48 h | Potency, µM (top dose mostly 46.1 µM), for the others: at the highest dose activity, positive = re-replication, most hits filed as activators | 350,000 compounds, 2.9% hits | AID 624296, 2012; also: % of control where 0% means no effect; nearly all actives have a fitted effect of over 50% in size
SW480 rereplic: A quantitative high throughput screen for small molecules that induce DNA re-replication in SW480 colon adenocarcinoma cells | Potency, µM (series often up to 46.1 µM), for the others: at the highest dose re-replication activation, most hits filed as activators | SW480 DNA re-replication, Hoechst DNA content imaging, 48 h | AID 624297, 2012 | 340,000 compounds, 1.8% hits; also: % of control where 0% means no effect; nearly all actives have a fitted effect of over 55% in size
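First, 250 cells per well were seeded. Next, compound or vehicle (23 nL) was pinned in, plates sat 48 hr at 37 C. Finally Hoechst was added for 40 min before fluorescence scanning.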
KB-V1 MDR tox: qHTS assay for MDR1-selective chemotherapeutics: Primary screen using the drug-selected MDR subline cells KB-V1; KB-V1 MDR cells viability, CellTiter-Glo, 72 h; Potency, µM (top dose mostly 46.1 µM), usual class: cytotoxic; 400,000 compounds, 3.4% hits; AID 1347076, 2019; also: % is scaled to controls: 0 for no effect and ±100 for the full control effect; nearly all actives have a fitted effect of over 60% in size
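qHTS viability screen in drug-selected KB-V1 MDR cells: 72 h compound treatment at 37 degrees C, ATP luminescence end point.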
KB-3-1 tox: qHTS assay for MDR1-selective chemotherapeutics: Primary screen using the parental adenocarcinoma cell KB-3-1; KB-3-1 viability, CellTiter-Glo ATP luminescence, 72 h; Potency, µM (highest dose often 46.1 µM), hits mostly cytotoxic; 400,000 compounds, 1.4% hits; also: % is scaled to controls: 0 for no effect and ±100 for the full control effect; nearly all actives have a fitted effect of over 60% in size
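Cytotoxicity in the drug-sensitive parental line KB-3-1 was scored as loss of CellTiter-Glo luminescence following 72 h incubation with compound. Values come from curve fitting of normalized concentration-response data.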
HT1080 IDH1KD tx: qHTS for induction of synthetic lethality in tumor cells producing 2HG: qHTS for the HT-1080-IDH1KD cell line | HT-1080 IDH1 knockdown viability, ATP luminescence, 48 h | 360,000 compounds, 2% hits | Potency, µM (top dose mostly 46.1 µM), without a hit: at the highest dose activity, negative = toxicity, actives largely listed as cytotoxic;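 also: 0% = DMSO wells and -100% = cell-free medium wells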
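Assay cells: HT-1080 with IDH1 knockdown, 750 per well, RPMI/5% FBS. Exposure: 48 h at 37 °C following 2 h pre-incubation. Read: CellTiter-Glo luminescence; fitted concentration-response, curve class assigned.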
* marks the source's active call; other numbers are inactive results; i = inactive; ? = inconclusive; nt = not tested or not shown; [ ] = dose if it differs, or a comment. The list is not random: actives were taken first. Their share in the collection is about 8%. Calls follow the shape of the dose curve; as a rule, active = well fitted curve in the direction sought with a large enough effect; inconclusive = small, poorly fitted or top-dose-only effect, or another doubt; inactive = no such curve, though single readings can be large; an effect the other way counts as inactive or inconclusive. Potency is read from the fitted curve at half-maximal effect.

SMILES	HT1080-NT tox	MCF10A rerep	SW480 rereplic	KB-V1 MDR tox	KB-3-1 tox	HT1080 IDH1KD tx
O=S(=O)(c1ccc(NC(=S)Nc2ccc(OC(F)F)cc2)cc1)N1CCOCC1	-5.5%	0.5%	-5.5%	23.1µM*	i	-3.0%
Cc1cc(C(=O)NNC(=O)Nc2ccc(Cl)cc2)no1	12.0%	3.8%	-12.2%	i	i	0.0%
Cc1[nH]n(-c2ccccc2)c(=O)c1/C=N/NC(=O)c1ccccc1F	?	?	2.31µM*	i	?	?
O=C(N/N=C/c1cccc(Oc2ccc([N+](=O)[O-])cc2[N+](=O)[O-])c1)c1cncc(Br)c1	?	4.2%	?	i	i	11.2µM*
CCOC(=O)c1sc2nc(CC(=O)OC)nc(NCc3ccco3)c2c1C	11.0%	-0.5%	0.5%	3.26µM*	i	0.4%
CC(C)N(Cc1nccn1C)C(=O)c1ccc(OC2CCN(C(=O)C3CC3)CC2)cc1	-1.3%	-1.0%	-4.3%	i	i	25.0%
COC(=O)c1ccccc1NC(=O)COC(=O)/C=C/c1ccco1	-1.5%	-1.4%	-13.8%	i	i	4.8%
COc1ccc(-c2csc(NC(=O)Cc3ccccc3)n2)cc1OC	3.2%	-1.1%	-5.8%	i	i	0.0%
CC(=O)Nc1ccc(N(C(=O)c2ccco2)C(C(=O)NC2CCCC2)c2ccc(N(C)C)cc2)cc1 (centres undefined)	-0.3%	-0.9%	-9.0%	i	i	-0.3%
CCOC(=O)c1scc(-c2ccc(C)cc2)c1S(=O)(=O)Nc1cc(OC)ccc1OC	nt	nt	nt	i	i	nt
CC(C)CNS(=O)(=O)c1ccc(CCC(=O)O)cc1	-0.1%	19.6%	-1.9%	i	i	2.8%
COCCn1c(N)c(N(Cc2ccccc2)C(=O)C2CCCC2)c(=O)[nH]c1=O	7.1%	2.2%	0.1%	i	i	12.1%
CCOC(=O)c1c(C)[nH]c(C(=O)CSc2nnnn2-c2ccccc2)c1C	0.8%	16.0%	1.5%	?	i	-25.1%
CCCCCCc1cc2cc(C(=O)Nc3cccc(OC)c3)c(=O)oc2cc1O	9.2%	?	?	6.51µM*	7.31µM*	4.9%
NC(=O)CCS(=O)(=O)CCN1CCN(S(=O)(=O)c2ccc3c(c2)CCC3)CC1	-0.7%	0.9%	-5.2%	i	i	-3.7%
COc1ccc(-c2cn[nH]c2-c2ccc(OCc3ccccc3F)cc2O)cc1OC	29.1µM*	?	?	18.4µM*	?	18.4µM*
CCOc1ccccc1NC(=O)CCNS(=O)(=O)c1ccccc1	-1.1%	-15.1%	1.5%	i	i	12.0%
O=C(CSc1c(Cl)cccc1Cl)NC1CCCc2ccccc21 (centres undefined)	-22.3%	15.5%	14.1%	14.6µM*	i	-1.9%
Cc1nc(-c2ccc(S(=O)(=O)N3CCN(c4ccccc4F)CC3)cc2)co1	nt	nt	nt	?	i	nt
COc1ccc(-c2nn(-c3ccccc3)cc2CN(C)CCn2ccnc2C)c(F)c1	0.0%	2.2%	-0.1%	9.2µM*	i	-4.7%
CN1C(=O)C(O)(CC(=O)/C=C/c2ccco2)c2cc(Br)ccc21 (centres undefined)	-18.1%	?	?	i	?	-14.0%
NC(=O)c1ccc(N2CCN(S(=O)(=O)c3ccccc3)CC2)c([N+](=O)[O-])c1	-18.3%	35.0%	-4.4%	9.2µM*	18.4µM*	-24.5%
Cc1ccc(SCC(=O)Nc2ccc(-c3nnc(-c4ccco4)o3)cc2)cc1	?	?	2.6%	i	i	?
CN(C)c1cc[n+](CC(=O)Nc2c(Cl)cc(Cl)cc2Cl)cc1	-6.8%	-1.6%	-140.2%	i	8.2µM*	-26.9%
Cc1c(N=Cc2cc(Br)cc(Br)c2O)cccc1C(=O)O	13µM*	?	-0.6%	?	?	?
SMILES	HT1080-NT tox	MCF10A rerep	SW480 rereplic	KB-V1 MDR tox	KB-3-1 tox	HT1080 IDH1KD tx
COc1ccc(CNC(=O)Nc2nc(C(N)CCc3ccccc3)cs2)cc1 (centres undefined)	18.4µM*	nt	nt	i	?	?
COc1ccc2c(=O)c3c(=O)n(Cc4ccco4)c(-c4cc(OC)c(OC)c(OC)c4)nc3oc2c1	13.7%	?	-10.1%	i	i	9.3%
Cc1ccccc1NC(=O)Nc1ccccn1	14.6%	-2.8%	1.6%	i	i	7.2%
CC1(C)COC(/C=C/c2ccc([N+](=O)[O-])cc2)=N1	?	16.4µM*	16.4µM*	20.6µM*	?	23.1µM*
CCOC(=O)C1(C)CCN1C(=O)c1ccc(-c2ccccc2)cc1 (centres undefined)	3.7%	nt	nt	?	i	-2.4%
Cc1nc(C(=O)NNC(=O)c2cccc(Cl)c2)c(C(F)(F)F)o1	-13.5%	16.0%	?	?	i	?
O=C(NCCN1C(=O)S/C(=C\c2ccc(F)cc2)C1=O)C1CCN(S(=O)(=O)c2cccs2)CC1	3.8%	3.3%	-2.3%	i	i	15.1%
N#Cc1c(NC(=O)CSc2nnc(-c3ccccc3)o2)sc2c1CCCC2	-7.0%	5.8µM*	8.5%	i	i	-3.0%
CCCCN1C=CC(=C2C(=O)c3ccccc3C2=O)C=C1	16.4µM*	-4.0%	-5.2%	?	i	23.1µM*
Cc1cc(NC(=O)c2ccc(NC(=O)C3CC3)cc2)no1	8.9%	-0.2%	-5.7%	i	i	1.4%
Cc1cc(C)n(-c2cc(N3CCN(S(=O)(=O)c4ccc(C)c(C)c4)CC3)ccc2[N+](=O)[O-])n1	-6.6%	-14.1%	13.3%[9.22 µM]	i	i	-1.7%
O=C(Nc1ccccc1)c1ccc(S(=O)(=O)NCc2cccnc2)cc1	-25.5%	3.4%	-13.3%	20.6µM*	?	-16.0%
Cc1ccccc1Nc1nc(N)nc(CSc2nc3ccccc3c(=O)n2C)n1	-17.5%	?	9.3%	16.4µM*	i	-29.3%
CC(C)CCOc1cccc(OCC(=O)Nc2ccncc2)c1	?	?	0.5%	2.91µM*	?	?
CO/N=C/CC(=O)c1cnc(-c2ccccc2)s1	19.3%	14.7%	-5.0%	i	i	12.5%
Cc1cc(Br)ccc1OCC(=O)N(Cc1nc(-c2ccccc2)no1)C(C)C	-0.8%[9.24 µM]	18.4µM*	?	i	?	-22.1%
